p53 mut binder: binders of human mutant p53. small molecule microarray binding, anti-GST fluorescence. calls only. 17,000 compounds, 0.4% hits;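 active = compounds whose four printed spots each glow above background more than chance allows, each with a p-value under 7%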
c-Myc SMM: binds human c-Myc on microarray | P01106 | small molecule microarray, His-c-Myc binding, anti-His fluorescence | calls only | 17,000 compounds, 1.5% hits | AID 624141;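 active = spot fluorescence over background with P-value below 7% in all four replicate spots, showing protein binding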;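 also: score is binary with 100 for all four spots passing and 0 otherwise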
STAT3 binder: binders of human STAT3. Small molecule microarray, His-STAT3 binding, anti-His fluorescence. calls only. 17,000 compounds, 0.2% hits;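 active = compounds whose four printed spots each show fluorescence over background unusually high for their array block, chance value under 7%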
NFkB binder: binders of human NF-kappa-B p105; P19838; Small molecule microarray, anti-His fluorescence binding; calls only; 17,000 compounds, 1.3% hits; AID 624139;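 active = spot fluorescence over background significantly raised, with a chance value under 7% in all four replicate spots of the compound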;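 also: probe protein is his-tagged human p50 processed subunit at 1 µg/ml; raw spot fluorescence signals with no normalization applied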
Target sequence (P19838 1-433 limits assumed): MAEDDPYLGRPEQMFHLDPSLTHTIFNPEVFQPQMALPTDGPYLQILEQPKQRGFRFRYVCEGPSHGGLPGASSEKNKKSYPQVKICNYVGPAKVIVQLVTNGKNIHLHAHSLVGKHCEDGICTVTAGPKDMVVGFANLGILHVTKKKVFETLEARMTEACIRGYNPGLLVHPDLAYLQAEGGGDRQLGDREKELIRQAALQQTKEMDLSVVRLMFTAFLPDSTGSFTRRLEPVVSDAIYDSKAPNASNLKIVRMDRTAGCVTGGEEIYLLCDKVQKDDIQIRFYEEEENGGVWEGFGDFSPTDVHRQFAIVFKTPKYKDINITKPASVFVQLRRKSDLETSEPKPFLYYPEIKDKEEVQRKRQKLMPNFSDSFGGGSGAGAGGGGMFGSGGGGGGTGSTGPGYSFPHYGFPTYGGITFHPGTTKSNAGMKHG
The depositor's hits bear a star; i = inactive; + = active, no number. This is a sample that favours compounds with a hit; in the whole collection about 2.5% have one here.

SMILES	p53 mut binder	c-Myc SMM	STAT3 binder	NFkB binder
CCOc1cc(C2N=C(Nc3nc4ccccc4o3)NC3=C2C(=O)CC(C)(C)C3)ccc1O (configuration not stated)	i	i	i	i
CC(C)(C)NS(=O)(=O)c1ccc(NC(=O)COc2ccc3ccccc3c2Br)cc1	i	i	i	i
COCCOC(=O)N1C(=O)[C@@]2(c3cc(C#CC4=CCCCC4)ccc31)[C@H](C(=O)N1CCN(c3ncccn3)CC1)[C@H]1C(=O)O[C@H](c3ccccc3)[C@H](c3ccccc3)N1[C@@H]2c1ccccc1OCCO	i	i	i	+
O=C(CSc1nc(-c2ccc(F)cc2)cs1)Nc1ccc(N2CCOCC2)c(Cl)c1	i	i	i	i
Cc1cc(OCC(=O)Nc2ccccc2C(=O)N2CCCCC2)c(C)cc1Br	i	i	i	i
Cc1ccc(-c2nnc3c4ccccc4c(C)nn23)cc1S(N)(=O)=O	i	i	i	i
C=CCOC(=O)[C@@H]1[C@H]2C(=O)O[C@H](c3ccccc3)[C@H](c3ccccc3)N2[C@H](c2ccc(OCCOC(=O)[C@@H]3C[C@@H]4C(=O)N[C@@H](CC(C)C)C(=O)N4[C@@H]3c3ccc(O)cc3)cc2)[C@@]12C(=O)Nc1ccc(I)cc12	i	i	i	i
COC(=O)c1c(NC(=O)CSc2nnc3ccccn23)sc(C)c1C	i	i	i	i
C[C@@H]1CCCCO[C@H](CN(C)Cc2ccccc2)[C@H](C)CN([C@@H](C)CO)C(=O)c2cc(N(C)C)ccc2O1	i	i	i	i
C=CCN1Cc2ccccc2[C@@H]2OC(c3ccc(OCCCO)cc3)=N[C@]2(CCC(=O)OC(C)(C)C)C1=O	i	i	i	+
Cc1cc(C(=O)CSc2nnc3sc4ccccc4n23)c(C)n1Cc1ccccc1	i	i	i	i
O=C1O[C@@H](c2ccccc2)[C@@H](c2ccccc2)N2[C@@H](c3ccc(O)cc3)[C@]3(C(=O)Nc4ccc(C#CCCO)cc43)[C@@H](C(=O)N3CCCCCCC3)[C@H]12	i	i	i	i
Cc1noc(C)c1S(=O)(=O)Nc1ccc2c(c1)CC(=O)N([C@H](C)CO)C[C@@H](C)[C@@H](CN(C)Cc1ccc(-c3ccccc3)cc1)O2	i	+	+	i
C[C@@H]1CN([C@H](C)CO)C(=O)c2cc(N(C)C)ccc2O[C@@H](C)CCCCO[C@@H]1CN(C)Cc1ccccc1	+	i	+	i
COCCNC(=S)Nc1nc(OC)cc(OC)n1	i	+	i	i
O=[N+]([O-])c1ccc(NCCNCCO)cc1	+	i	i	i
Cc1ccc(-c2cc3ccccn3c2C(=O)CSc2nnc(C)s2)cc1	i	+	i	i
C=CCOC(=O)[C@H]1[C@@H]2C(=O)O[C@@H](c3ccccc3)[C@@H](c3ccccc3)N2[C@@H](c2ccc(OCCOC(=O)[C@H]3C[C@H]4C(=O)N5CCC[C@H]5C(=O)N4[C@H]3c3ccc(O)cc3)cc2)[C@]12C(=O)Nc1ccccc12	i	i	i	+
C=C1CCC2(C(=O)OC3OC(CO)C(O)C(O)C3OC3OCC(O)C(O)C3O)CCC3(C)C(=CCC4C5(C)CCC(OC6OC(CO)C(O)C(O)C6O)C(C)(CO)C5CCC43C)C2C1 (configuration not stated)	i	i	i	i
CC(=O)Nc1ccccc1NC(=O)Cc1ccccc1[N+](=O)[O-]	i	i	i	i
CN(C)CCCNc1oc(-c2ccccc2F)nc1C#N	i	+	i	i
O=C(O)C1=C[C@H](c2ccc(C(F)(F)F)cc2)C[C@H](OCCCCO)O1	i	i	+	i
N#Cc1c(C(F)(F)F)cc(-c2ccc(Br)cc2)nc1SCCC(=O)O	i	+	i	+
CC1(C)CC[C@]2(C(=O)O[C@@H]3O[C@H](CO)[C@@H](O)[C@H](O)[C@H]3O)CC[C@]3(C)C(=CCC4[C@@]5(C)CC[C@H](O[C@@H]6OC[C@H](O)[C@H](O)[C@H]6O[C@@H]6O[C@H](CO)[C@@H](O)[C@H](O)[C@H]6O[C@@H]6OC[C@H](O)[C@H](O)[C@H]6O)[C@@](C)(CO)C5CC[C@]43C)C2C1 (some centres not stated)	i	i	i	+
CC1OC(OCC2OC(OCC3(C)C(O)CCC4(C)C3CCC3(C)C4CCC4C5=CC(C)(C)CCC5(C(=O)O)CCC43C)C(O)C(O)C2O)C(O)C(O)C1O (configuration not stated)	i	+	i	+
SMILES	p53 mut binder	c-Myc SMM	STAT3 binder	NFkB binder
Cc1cc(C)n(CC(O)Cn2ccc3ccccc32)n1 (configuration not stated)	i	+	i	+
O=C(O)c1cc(O)c2c(c1)C(=O)c1cccc(O)c1C2=O	i	i	i	i
C[C@H](CO)N1C[C@H](C)[C@@H](CN(C)C(=O)Nc2cccc3ccccc23)OCCCC[C@H](C)Oc2ccc(NC(=O)c3ccncc3)cc2C1=O	i	+	i	+
COc1ccc(NC(=S)NCCn2cc(Br)cn2)cc1OC	i	i	i	i
COc1ccc2oc(-c3ccccc3)c(O)c(=O)c2c1	i	i	i	i
Cc1cc(-n2nc3ccccc3n2)c2oc(SCc3nnc(-c4ccccc4)o3)nc2c1	i	i	i	i
C[C@@H]1CCCCO[C@@H](CN(C)C(=O)Nc2cccc3ccccc23)[C@H](C)CN([C@H](C)CO)C(=O)c2cc(NC(=O)Nc3ccc(F)cc3)ccc2O1	i	+	i	+
COc1cccc(C2CC(C(F)(F)F)n3nc(C(=O)Nc4cc(C)nn4-c4ccccc4)cc3N2)c1 (configuration not stated)	i	i	i	i
Cc1noc(C)c1NC(=O)N(C)C[C@@H]1Oc2ccc(NC(=O)Cc3cn(C)c4ccccc34)cc2C(=O)N([C@@H](C)CO)C[C@H]1C	i	i	i	i
CC1(C)CC[C@@]2(C(=O)O[C@@H]3O[C@H](CO)[C@@H](O)[C@H](O)[C@H]3O)C(C1)C1=CCC3[C@@]4(C)CC[C@@H](O[C@@H]5O[C@H](C(=O)O)[C@@H](O[C@@H]6OC[C@@H](O)[C@H](O)[C@H]6O)[C@H](O)[C@H]5O)C(C)(C)C4CC[C@@]3(C)[C@]1(C)C[C@H]2O (some centres not stated)	i	i	i	i
COC1=CC(=O)O[C@@H](CCc2ccccc2)[C@@H]1O	i	i	i	i
C[C@@H]1CCCCO[C@H](CN(C)C(=O)c2ccccc2)[C@H](C)CN([C@@H](C)CO)C(=O)c2cc(NC(=O)Nc3ccc(F)cc3)ccc2O1	i	i	i	+
C[C@H](CO)N1C[C@H](C)[C@H](CN(C)C(=O)C2CCCCC2)OCCCC[C@H](C)Oc2ccc(NC(=O)Nc3ccccc3)cc2C1=O	i	+	i	i
O=C1O[C@@H](c2ccccc2)[C@@H](c2ccccc2)N2[C@@H](c3ccc(OCCO)cc3)[C@]3(C(=O)Nc4ccc(C#CCCO)cc43)[C@@H](C(=O)N3CCCCCCC3)[C@H]12	i	i	i	i

Bioassay records as filed in PubChem.
